Among the data in PubChem BioAssay AID624138 (Broad Institute, 2012) are outcome values, retold here.

The structures appear in SMILES notation. About 35 (0.2%) of roughly 17,000 compounds were called active.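 The calls were made as follows: active = compounds whose four printed spots each show fluorescence over background unusually high for their array block, chance value under 7%; inactive = the rest.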 This excerpt belongs to a sample that is enriched for actives.

The assay deals with Signal transducer and activator of transcription 3 (Homo sapiens) (UniProt P40763). Kind of assay: small molecules binding His-tagged STAT3 – biochemical, small molecule microarray, single point, set 2, primary screen (AID 624138). Conditions: anti-His fluorescence.
Chain of Signal transducer and activator of transcription 3 (Homo sapiens) (P40763 whole entry, looked up): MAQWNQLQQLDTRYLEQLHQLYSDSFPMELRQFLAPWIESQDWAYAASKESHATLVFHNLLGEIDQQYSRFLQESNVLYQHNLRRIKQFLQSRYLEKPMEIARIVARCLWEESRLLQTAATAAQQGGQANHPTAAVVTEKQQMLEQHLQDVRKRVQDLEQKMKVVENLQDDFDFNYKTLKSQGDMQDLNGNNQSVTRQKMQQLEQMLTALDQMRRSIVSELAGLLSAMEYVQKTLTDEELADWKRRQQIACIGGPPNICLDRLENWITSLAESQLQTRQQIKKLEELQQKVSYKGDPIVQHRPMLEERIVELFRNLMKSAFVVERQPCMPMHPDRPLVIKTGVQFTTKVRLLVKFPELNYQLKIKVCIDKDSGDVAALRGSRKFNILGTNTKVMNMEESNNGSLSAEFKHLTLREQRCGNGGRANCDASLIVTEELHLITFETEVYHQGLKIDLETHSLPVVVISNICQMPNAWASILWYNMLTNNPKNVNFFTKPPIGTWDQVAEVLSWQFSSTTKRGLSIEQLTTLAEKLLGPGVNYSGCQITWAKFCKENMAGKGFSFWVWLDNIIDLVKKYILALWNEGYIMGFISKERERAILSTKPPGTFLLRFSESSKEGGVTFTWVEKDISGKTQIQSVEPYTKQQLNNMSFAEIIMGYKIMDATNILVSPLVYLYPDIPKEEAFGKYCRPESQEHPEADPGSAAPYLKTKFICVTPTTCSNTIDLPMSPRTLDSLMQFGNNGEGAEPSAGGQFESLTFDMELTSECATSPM
For `CC(C)(O)C(O)COc1c2occc2cc2ccc(=O)oc12` (stereo unspecified), the compound was classed as inactive.
The same measure for `Cc1noc(C)c1S(=O)(=O)Nc1ccc2c(c1)C(=O)N([C@@H](C)CO)C[C@@H](C)[C@@H](CN(C)C)O2`: “inactive”; for `C=C1CCCC(C)(C(=O)OC)C1CC/C(C)=C/CCC1=CC(=O)OC1` (stereo unspecified): “inactive”.
The same measure for `COc1c(Br)cc2c(cc(C)n2-c2ccccc2)c1OCC(O)CNC(C)C` (stereo unspecified): “inactive”.
For the compound `CC(C)NC(=O)Nc1ccc2c(c1)C(=O)N([C@H](C)CO)C[C@H](C)[C@H](CN(C)Cc1ccc(C(=O)O)cc1)OCCCC[C@@H](C)O2`, the call was inactive.
Take `C[C@@H]1CN([C@H](C)CO)C(=O)CCCn2cc(nn2)CO[C@@H]1CN(C)C(=O)Nc1ccc2c(c1)OCO2`: the outcome was inactive.
With `CNC[C@@H]1Oc2c(NC(=O)C3CCOCC3)cccc2C(=O)N([C@@H](C)CO)C[C@H]1C`, the call was inactive.
In the case of `Cc1ccc(-n2c(SCC(=O)c3ccccc3)nnc2-c2ccncc2)cc1C`, the compound was called inactive.
In the case of `Cc1noc(C)c1S(=O)(=O)Nc1ccc2c(c1)C(=O)N([C@H](C)CO)C[C@H](C)[C@H](CN(C)C(=O)CCC(F)(F)F)OCCCC[C@H](C)O2`, the call was inactive.
The same measure for `Cc1ccc(C(=O)C2C(=O)C(=O)N(Cc3cccnc3)C2c2ccc(Cl)c(Cl)c2)o1` (stereo unspecified): “inactive”.
With `CC(C)NC(=O)N(C)C[C@H]1OCCCC[C@@H](C)Oc2ccc(NC(=O)Nc3cccc4ccccc34)cc2C(=O)N([C@H](C)CO)C[C@@H]1C`, the compound was classed as inactive.
As to `COC(=O)c1ccccc1NC(=O)CNS(=O)(=O)c1cc(Cl)ccc1Cl`, the outcome was inactive.
As for `CCc1cc2c(=O)n(-c3ccccc3)c(SCC(=O)O)nc2s1`, the result was inactive.
Take `C[C@@H]1CN([C@H](C)CO)C(=O)CCCn2nncc2CO[C@@H]1CN(C)C`: the outcome was inactive.
Turning to `CCCN(C)C[C@@H]1Oc2ncc(C#Cc3ccccc3)cc2C(=O)N([C@H](C)CO)C[C@@H]1C`, the outcome was inactive.
With `COCCCNC(=O)[C@@]1(Cc2ccccc2)COC(c2ccc(OCCCO)cc2)=N1`, the call was inactive.
Consider `CN(C)c1nc(Nc2nc3ccccc3[nH]2)nc(N(C)C)n1`, for which the outcome was inactive.
Take `Cc1cc(OCC(=O)Nc2ccccc2C(N)=O)cc(C)c1Br`: the call was inactive.
For `C[C@H](CO)N1C[C@H](C)[C@@H](CN(C)S(=O)(=O)c2cn(C)cn2)Oc2ccc(NS(=O)(=O)c3cn(C)cn3)cc2C1=O`, the call was inactive.
On to `C=CCn1c(SCc2nc3ccccc3[nH]2)nnc1-c1ccccc1`, for which the compound was called inactive.
Consider `Cc1ccc(N(C(=O)COc2ccccc2[N+](=O)[O-])C2C=CS(=O)(=O)C2)cc1` (stereo unspecified), for which the call was inactive.
The same measure for `COc1ccc(C#Cc2ccc3c(c2)[C@]2(C(=O)N3)[C@H](c3ccccc3OCCO)N3[C@H](c4ccccc4)[C@H](c4ccccc4)OC(=O)[C@H]3[C@@H]2C(=O)N2CCCCCCC2)cc1`: “inactive”; for `CCN(CCCCOC(=O)c1ccc(OC)c(OC)c1)C(C)Cc1ccc(OC)cc1` (stereo unspecified): “inactive”.
Regarding `O=C(NCc1ccccc1)C1=C[C@H](C2CC2)C[C@H](OCc2ccc(CO)cc2)O1`, the result was inactive.
With `CNC[C@@H]1Oc2ccc(NC(=O)CCC(F)(F)F)cc2C(=O)N([C@@H](C)CO)C[C@@H]1C`, the result was inactive.
`C[C@H](CO)N1C[C@H](C)[C@H](CN(C)C(=O)NC2CCCCC2)Oc2c(NC(=O)c3nc4ccccc4s3)cccc2C1=O`: the outcome was inactive.
Take `Cc1sc2nc(SCC(=O)Nc3ccccc3C(F)(F)F)nc(N)c2c1C`: the outcome was inactive.
Consider `C[C@@H]1CC[C@]2(C(=O)O)CC[C@]3(C)C(=CCC4[C@@]5(C)CC[C@H](O)[C@](C)(C(=O)O)C5CC[C@]43C)C2[C@]1(C)O` (stereo partly specified), for which the result was inactive.
The same measure for `COc1cc(O)cc(C)c1C(=O)OC1C(CO)OC(n2ccc(=O)[nH]c2=O)C1OC(C)=O` (stereo unspecified): “inactive”; for `Cc1nnc(SCc2cc(=O)[nH]c(N3CCN(Cc4ccccc4)CC3)n2)s1`: “inactive”.
Regarding `C[C@@H]1CCCCO[C@H](CN(C)Cc2ccccc2)[C@H](C)CN([C@@H](C)CO)C(=O)c2cc(NS(=O)(=O)c3ccccc3)ccc2O1`, the call was inactive.
On to `CCOC(=O)c1c(CN2CCOCC2)nc2c3ccccc3ccn12`, for which the outcome was inactive.
On to `C[C@@H]1CN([C@H](C)CO)C(=O)Cc2cc(NC(=O)NC3CCCCC3)ccc2O[C@H]1CN(C)S(=O)(=O)c1ccc(Cl)cc1`, for which the compound was called inactive.
Regarding `CC(C)(C)[C@H]1C=C(C(=O)NCc2ccccc2)O[C@@H](OCc2ccc(CO)cc2)C1`, the result was inactive.
As to `C[C@H](CO)N1C[C@H](C)[C@H](CN(C)C(=O)CCC(F)(F)F)OCCCC[C@H](C)Oc2ccc(NS(C)(=O)=O)cc2C1=O`, the compound was classed as active.
For the compound `C[C@H]1CN([C@@H](C)CO)C(=O)CCCn2nncc2CO[C@H]1CN(C)Cc1ccccc1`, the outcome was inactive.
Turning to `O=c1c(-c2ccc(O[C@@H]3O[C@H](CO)[C@@H](O)[C@H](O)[C@H]3O)cc2)coc2c([C@@H]3O[C@H](CO)[C@@H](O)[C@H](O)[C@H]3O)c(O)cc(O)c12`, the call was inactive.
Regarding `Cc1noc(C)c1NC(=O)N(C)C[C@@H]1Oc2ccc(NC(=O)Nc3ccc4c(c3)OCO4)cc2CC(=O)N([C@H](C)CO)C[C@H]1C`, the compound was classed as inactive.
With `C[C@@H]1CCCCO[C@H](CN(C)C(=O)CCC(F)(F)F)[C@H](C)CN([C@H](C)CO)C(=O)c2cc(NS(C)(=O)=O)ccc2O1`, the call was inactive.
In the case of `C[C@@H]1CCCCO[C@@H](CN(C)Cc2ccncc2)[C@H](C)CN([C@@H](C)CO)C(=O)c2cc(N(C)C)ccc2O1`, the result was inactive.
For the compound `C[C@H]1CN([C@@H](C)CO)C(=O)Cc2cc(NC(=O)C3CC3)ccc2O[C@@H]1CN(C)S(=O)(=O)c1cccs1`, the compound was classed as inactive.
Turning to `O=[N+]([O-])c1ccc(NCCNS(=O)(=O)c2ccc(Br)cc2)c(C(F)(F)F)c1`, the result was inactive.
As for `CC[C@@H]1Cc2cc(O)ccc2C2=C1c1ccc(O)cc1C[C@H]2CC`, the result was inactive.
As for `Cc1ccc(NC(=O)CSc2ncn[nH]2)c(C)c1`, the result was inactive.
Turning to `C[C@@H]1CN([C@@H](C)CO)C(=O)Cc2cc(NS(C)(=O)=O)ccc2O[C@@H]1CN(C)Cc1ccc2c(c1)OCO2`, the compound was called inactive.
The same measure for `C=CCNC(=O)[C@H]1[C@@H]2C(=O)O[C@@H](c3ccccc3)[C@@H](c3ccccc3)N2[C@@H](c2ccccc2OCCO)[C@]12C(=O)N(C(=O)OCCOC)c1ccc(C#Cc3ccc(OC)cc3)cc12`: “inactive”.
